RN4220 kill: kills Staphylococcus aureus RN4220; 0.33% of 330,000 active; inhibition, % (concentration not given with the values); S. aureus RN4220 growth, OD600, 16 h; in the data active = inhibition above about 85%
PrP 5UTR inh: suppresses PrP 5' UTR mRNA reporter expression; 0.35% of 340,000 active; cell-based PrP 5' UTR mRNA reporter, plate reader; inhibition, % (no concentration beside the values); in the data active = inhibition above about 52%
ugtP null kill: growth inhibition of S. aureus ugtP deletion strain. S. aureus RN4220 ugtP deletion, OD600 growth, 16 h. 0.54% of 330,000 active. growth inhibition, % (no concentration beside the values); in the data active = growth inhibition above about 68%
PfHsp40 rescue: compounds rescuing yeast from Plasmodium falciparum HSP40 toxicity | S. cerevisiae expressing PfHsp40, growth rescue, ATP luminescence | growth rescue, % at 12.5 µM | 0.68% of 340,000 active | AID 504582; in the data active = growth rescue above about 28%, passing the limit was not always enough;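 note: yeast W303a lacking pdr1 and pdr3 grown in galactose medium; growth measured after three days at 30 °C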
BJeLR viability: BJeLR cell viability loss; BJeLR (HRASV12) viability, CellTiter-Glo ATP luminescence, 48 h; inhibition, % (concentration not given with the values); 0.17% of 300,000 active; in the data active = inhibition above about 50%
Yp Topo-I inh: inhibitors of Yersinia pestis topoisomerase I | AID 504884 | 0.064% of 360,000 active | Y. pestis Topo-I cleavage product accumulation, plate reader | activity, % at 10 µM; in the data active = activity above about 50%, passing the limit was not always enough
Large screens that a line does not name were inactive. Only some compounds are listed: those with a hit (about 1.4% of all), similar ones and a draw of the others.

CC(=NNc1ccccn1)c1ccc(OC(F)F)cc1	ugtP null kill 93 (no result: PrP 5UTR inh, PfHsp40 rescue, BJeLR viability, Yp Topo-I inh)
Cc1ccc(C(=O)N2CCCC(C(=O)c3ccc(Cl)cc3C)C2)cn1 (stereo not drawn)	none
O=C(C1=CC(c2ccc3c(c2)OCO3)CC(OCc2ccc(CO)cc2)O1)N1CCN(Cc2ccc3c(c2)OCO3)CC1 (stereo not drawn)	none (no result: PrP 5UTR inh, PfHsp40 rescue, BJeLR viability, Yp Topo-I inh)
Cc1ccc(N=Nc2ccc(O)cc2)c(Br)c1	PfHsp40 rescue 201
O=C(O)CC1SC(=NN=CC2CC=CCC2)NC1=O (stereo not drawn)	none (no result: PrP 5UTR inh, PfHsp40 rescue, BJeLR viability, Yp Topo-I inh)
C#CCOCCOCCOCCNc1nc(N2CCN(C(=O)CCCCCCCCCCNC(=O)C(CCCCN)n3cc(CCCC(=O)O)nn3)CC2)nc(N2CCN(C(=O)CCCCCCCCCCNC(=O)C(C(C)O)n3cc(C)nn3)CC2)n1 (stereo not drawn)	none (no result: PrP 5UTR inh, PfHsp40 rescue, BJeLR viability, Yp Topo-I inh)
O=C(NCC1CC1(Cl)Cl)Nc1ccc(Cl)c(Cl)c1 (stereo not drawn)	PfHsp40 rescue 304
C=C(C)C1CC[C@]2(C(=O)O)CC[C@]3(C)C(CCC4[C@@]5(C)CCC(O)C(C)(C)C5CC[C@]43C)C12 (stereo partly drawn)	none (no result: PrP 5UTR inh, PfHsp40 rescue, BJeLR viability, Yp Topo-I inh)
CCOc1ccc(N2C(=O)CC(N3CCN(c4ccc(C(=O)c5ccncc5)cc4)CC3)C2=O)cc1 (stereo not drawn)	Yp Topo-I inh 82
O=Cc1cc2ccccc2nc1SCc1ccc(Cl)c(Cl)c1	ugtP null kill 99, BJeLR viability 55
CC(C)(C)c1ccc2c(c1)OC(C(=O)NN=Cc1ccc([N+](=O)[O-])o1)CO2 (stereo not drawn)	RN4220 kill 100, ugtP null kill 100 (no result: PrP 5UTR inh, PfHsp40 rescue, BJeLR viability, Yp Topo-I inh)
C=C(C)C(=O)Nc1cccc(C2=NOC3(C2)CC(C(N)=O)N(C(=O)c2ccccc2C(=O)c2ccccc2)C3)c1 (stereo not drawn)	none (no result: PrP 5UTR inh, PfHsp40 rescue, BJeLR viability, Yp Topo-I inh)
O=C(Nc1ccccc1)NC1(C(=O)NCc2ccc3c(c2)OCO3)CCCCC1	ugtP null kill 100
Cc1nn2c(-c3ccncc3)nnc2c2ccccc12	PfHsp40 rescue 57 (no result: BJeLR viability)
CCc1cc(C(=O)Nc2nc(-c3ccccn3)cs2)sc1C	PfHsp40 rescue 365 (no result: BJeLR viability)
O=S(c1ccccc1O)S(=O)c1ccccc1O (stereo not drawn)	PfHsp40 rescue 144 (no result: BJeLR viability)
NC(Cc1ccc(Cl)cc1Cl)=NOC(=O)Cc1ccc(Cl)cc1	none (no result: PrP 5UTR inh, PfHsp40 rescue, BJeLR viability, Yp Topo-I inh)
O=C(Nc1ccccc1)C1=C(c2ccccc2)S(=O)(=O)CCS1(=O)=O	RN4220 kill 90, ugtP null kill 100
COc1cccc(CNc2ncnc3ccc(-c4c(C)noc4C)cc23)c1	PfHsp40 rescue 33 (no result: BJeLR viability)
CCCC(CNC(CNC)C(C)CC)NCCc1cc(C(F)(F)F)cc(C(F)(F)F)c1 (stereo not drawn)	none (no result: PrP 5UTR inh, PfHsp40 rescue, BJeLR viability, Yp Topo-I inh)
O=C(NC(=S)Nc1ccccc1N1CCCC1)c1ccc([N+](=O)[O-])cc1	none
NC(N)=NN=Cc1ccc(OCc2ccc(Cl)cc2Cl)cc1	RN4220 kill 100, ugtP null kill 101 (no result: PrP 5UTR inh, PfHsp40 rescue, BJeLR viability, Yp Topo-I inh)
Cc1cc(N/N=C/c2cccc([N+](=O)[O-])c2)nc(-n2nc(C)cc2C)n1	none (no result: RN4220 kill, ugtP null kill)
Cc1cc(C(F)F)nn1CC(=O)NC1C(=O)N2C(C(=O)O)=C(CSc3nnnn3C)CSC12 (stereo not drawn)	RN4220 kill 100, ugtP null kill 100
COc1cc(C2CC=C(C(=O)O)C(c3ccccc3)N2S(=O)(=O)c2ccc(C)cc2)cc(OC)c1OC (stereo not drawn)	none (no result: PrP 5UTR inh, PfHsp40 rescue, BJeLR viability, Yp Topo-I inh)
CN1CC2C3C(=O)N(Cc4ccccc4)C(=O)C3[C@](C)(C1=O)N2C(=O)c1ccc(F)cc1 (stereo partly drawn)	none (no result: PrP 5UTR inh, PfHsp40 rescue, BJeLR viability, Yp Topo-I inh)
CC(Oc1ccc(Cl)cc1Cl)C(=O)Nc1ncccn1 (stereo not drawn)	none
CCN(CC)C1CC(=O)N(c2cccc(Cl)c2)C1=O (stereo not drawn)	PfHsp40 rescue 79
Oc1ccc(-[n+]2c(-c3ccccc3)cc(-c3ccccc3)cc2-c2ccccc2)cc1	none (no result: RN4220 kill, ugtP null kill)
COC(=O)C1=C(c2ccc(Cl)c(C(F)(F)F)c2)CC2CCC1N2C(=O)NCCNC(C)=O (stereo not drawn)	none (no result: PrP 5UTR inh, PfHsp40 rescue, BJeLR viability, Yp Topo-I inh)
Cc1onc(C(=O)N2CCN(C(c3ccccc3)c3ccccc3)CC2)c1[N+](=O)[O-]	BJeLR viability 75
Cc1ccc(C)c(CSc2nnc([C@@H](N)C(C)C)o2)c1	Yp Topo-I inh 90
CC(C)CC(NC(=O)c1nc[nH]c1C(=O)NCc1ccc(CNC(=O)OC(C)(C)C)cc1)C(=O)OC(C)(C)C (stereo not drawn)	none (no result: PrP 5UTR inh, PfHsp40 rescue, BJeLR viability, Yp Topo-I inh)
Cc1cc(C)cc(C(=O)NC(=S)Nc2ccc3c(c2)OCCO3)c1	ugtP null kill 93
CC(C)NC(=O)Nc1cccc2c1OC(CN(C)S(=O)(=O)c1ccccc1)C(C)CN(C(C)CO)C2=O (stereo not drawn)	none (no result: PrP 5UTR inh, PfHsp40 rescue, BJeLR viability, Yp Topo-I inh)
Cc1cccc(Oc2ccc(N)cc2)c1	none
CCc1ccc(C(=O)NC(=S)Nc2ccc3c(c2)OCCO3)cc1	none
COc1cc(S(=O)(=O)NC2CCCCC2C)ccc1F (stereo not drawn)	PfHsp40 rescue 98.3
Nc1nnc(SCC(=O)c2ccc([N+](=O)[O-])cc2)s1	RN4220 kill 95
O=C(C(=Cc1ccccc1)c1ccccc1)N1CCCCC1	none (no result: PrP 5UTR inh, PfHsp40 rescue, BJeLR viability, Yp Topo-I inh)
O=C(NN=Cc1ccc([N+](=O)[O-])o1)C1COc2ccccc2O1 (stereo not drawn)	none (no result: PrP 5UTR inh, PfHsp40 rescue, BJeLR viability, Yp Topo-I inh)
COc1ccc(S(=O)(=O)NC2CCCCC2)c(C)c1C	PfHsp40 rescue 86
COc1ccc(-c2nnc(NC(=O)c3cc(Cl)ccc3Cl)o2)cc1	ugtP null kill 100
COc1ccc(CCN2C(=O)C=CC2=O)cc1OC	PfHsp40 rescue 137.9 (no result: RN4220 kill, ugtP null kill, BJeLR viability)
Oc1ccccc1-c1nnc(SCCN2CCOCC2)n1Cc1ccccc1	PfHsp40 rescue 249
C#CCOc1ccc(C2C3=C(COC3=O)Nc3cc4c(cc32)OCO4)cc1OC (stereo not drawn)	BJeLR viability 61
CNCC(Cc1ccccc1)NCC(Cc1cccc2ccccc12)NCCc1ccc(C)cc1 (stereo not drawn)	RN4220 kill 101, ugtP null kill 100 (no result: PrP 5UTR inh, PfHsp40 rescue, BJeLR viability, Yp Topo-I inh)
CCC(=O)NC(c1ccc(Cl)cc1Cl)c1ccc2cccnc2c1O (stereo not drawn)	PfHsp40 rescue 122 (no result: RN4220 kill, ugtP null kill)
C=CCCC(Cc1ccc(F)cc1)C(=O)OCCNC(=O)C(CC=C)CC(=O)N(CCO)Cc1ccccc1 (stereo not drawn)	none (no result: PrP 5UTR inh, PfHsp40 rescue, BJeLR viability, Yp Topo-I inh)
Cc1csc(NC(=O)C(C)Oc2ccc(Cl)cc2C)n1 (stereo not drawn)	PfHsp40 rescue 60 (no result: BJeLR viability)
Cc1cc(Cl)ccc1OC(C)C(=O)Nc1ccccc1N1CCOCC1 (stereo not drawn)	Yp Topo-I inh 63
NC(=O)C1CC2(CC(c3cccc(NC(=O)C4CCC(=O)N4)c3)=NO2)CN1C(=O)Cc1ccc([N+](=O)[O-])cc1 (stereo not drawn)	none (no result: PrP 5UTR inh, PfHsp40 rescue, BJeLR viability, Yp Topo-I inh)
CC(C)Sc1cc(N2CCOCC2)nc(-c2ccccc2)n1	ugtP null kill 97.5
CC(O)C1CCC2C3CCC4CC(O)CC[C@]4(C)C3C(=O)C[C@]12C (stereo partly drawn)	none (no result: PrP 5UTR inh, PfHsp40 rescue, BJeLR viability, Yp Topo-I inh)
CN(C)S(=O)(=O)c1ccc(C(=O)Nc2nnc(-c3ccc4c(c3)CCCC4)o2)cc1	RN4220 kill 98, ugtP null kill 99
C=C1CCN(C(C(=O)Nc2ccc(OC)cc2)C(C)C)S(=O)(=O)c2ccccc21 (stereo not drawn)	none (no result: PrP 5UTR inh, PfHsp40 rescue, BJeLR viability, Yp Topo-I inh)
CC1=C(C)/C(=N\OS(=O)(=O)c2ccccc2)C=CC1=O	PfHsp40 rescue 637, BJeLR viability 84 (no result: RN4220 kill, ugtP null kill)
